Consider 40 molecules from PubChem BioAssay (Tox21).

Values without a mark were called inactive. The source made the active and inactive calls. Calls come from the whole dose curve; as a rule, active = well fitted activation curve with a large enough effect in the repeat runs; inconclusive = weak or mixed curves; inactive = flat fitted curve, though single readings scatter.
% is set by controls: 0 for no effect and ±100 for the full control effect.

This assay can be described thus: A CellTox Green Cytotoxicity Assay to monitor cytotoxicity in HepG2 cells - 0 hour (AID 1224882). Note: nearly all actives have a fitted effect of over 35% in size. Conditions: CellTox Green fluorescence; series mostly up to 76.8 µM. The source says: National Center for Advancing Translational Sciences [NCATS]
NIH Chemical Genomics Center [NCGC]
U.S. Environmental Protection Agency [EPA]
National Institutes of Environmental Health Sciences [NIEHS]
National Toxicology Program [NTP]
Cell-based models are critical for drug discovery. Determining the natural cytotoxic effects resulting from test compounds is an essential research activity. A CellTox Green Cytotoxicity Assay to monitor cytotoxicity in real time of continues cell culture during 40 hours of the compound treatment was used to screen Tox21 10K library compounds in HepG2 cells. CellTox Green Cytotoxicity Assay is a nonlytic, homogeneous, biofluorescent method to measure cytotoxicity in cell culture after experimental manipulation. The assay system uses a proprietary asymmetric cyanine dye that is excluded from viable cells but preferentially stains the dead cell's DNA. […] Viable cells produce no appreciable increases in fluorescence. Therefore, the fluorescence signal produced by the binding interaction with dead cell DNA is proportional to cytotoxicity.
The mixture of HepG2 cell suspension and reagents were dispensed at 600cells/6 ul/well in 1536-well tissue culture treated black solid bottom plates using a Multidrop dispenser. After the assay plates were incubated at a 37 C/5% CO2 incubator for 5 hours, 23 nL of compounds dissolved in DMSO, positive and negative controls was transferred to the assay plate by a pintool work station. The plates were incubated at 37 C for 40 hours. The fluorescence intensity were measured at 0h, 8h, 16h, 24h, 32h and 40h time points using ViewLux plate reader during compound treatment.
As for `Brc1c(Br)c(Br)c(Br)c(Br)c1Br`, the cytotoxicity was 0.332% [at 6.97 µM].

Regarding `O=[N+]([O-])c1cccc(CCl)c1`, the molecule was called inactive. The same measure, in the same setting: for `CC(C)N(Cc1ccccc1)C(=O)C(C)(C)C` the value was “inactive”.

As to `NC(=O)CS(=O)C(c1ccccc1)c1ccccc1` (stereo not given), the call was inactive.

Turning to `CC(=O)OCC1=C(C(=O)O)N2C(=O)[C@@H](N)[C@H]2SC1`, the cytotoxicity is -8.52% [at 15.8 µM]. For `CC(C)(C)C(=O)Cl`, the result was inactive. For `CCN[C@@H](C)Cc1ccccc1`, the result was inactive.

For the molecule `CCOC(=O)C(SP(=S)(OC)OC)c1ccccc1` (stereo not given), the molecule was classed as inactive. For the molecule `CCC(=O)c1ccc(Cl)cc1`, the molecule was called inactive. Consider `CN(CCO)CCO`, for which the molecule was called inactive. Turning to `CCCOC(=O)c1cncn1C(C)c1ccccc1` (stereo not given), the molecule was classed as inactive. Same read-out and setting: for `BrCc1ccc(Br)cc1` the value was “inactive”; for `CCOC(=O)Nc1cccc(OC(=O)Nc2ccccc2)c1`, “inactive”. With `CNC(=O)O/N=C(/CSC)C(C)(C)C`, the molecule was called inactive. Consider `CC(C)[C@]12CC(=O)[C@H](C)[C@H]1C2`, for which the result was inactive.

With `[O-][Br+2]([O-])O`, the call was inactive. On the same count and under the same terms, for `C#CCOC(=O)/C=C(C)/C=C/CC(C)CCCC(C)C` (stereo not given) the value was “inactive”; for `C=C1CC[C@@]2(O)[C@H]3Cc4ccc(O)c5c4[C@@]2(CCN3CC2CC2)[C@H]1O5`, “inactive”; for `C[N+]1(C)CCCCC1`, “inactive”. As for `COC(=O)[C@@H](N)CCCN/C(N)=N/[N+](=O)[O-]`, the outcome was inactive.

As to `c1ccc2c(c1)CCNC2`, the outcome was inactive. Take `C#CC(C)(C)O`: the outcome was inactive. On to `CCCC[N+](=O)[O-]`, for which the molecule was classed as inactive. With `Oc1ccc2c3c1O[C@H]1[C@@H](O)C=C[C@H]4[C@@H](C2)NCC[C@@]341`, the molecule was called inactive. For `C=CC(=O)OCCN(C)C`, the outcome was inactive. The same measure, in the same setting: to `CCCOC(=O)Cc1ccc(OCC(=O)N(CC)CC)c(OC)c1` belongs “inactive”; to `CC(O)CCl` (stereo not given), “inactive”; to `CCOC(=O)NC(C)(C)Cc1ccc(Cl)cc1`, “inactive”. The same measure, in the same setting: to `O=C(Cl)C(Cl)Cl` belongs “inactive”; to `ClCC1CO1` (stereo not given), “inactive”.

In the case of `CS(=O)(=O)c1ccc(C(=O)C2C(=O)CCCC2=O)c(Cl)c1COCC(F)(F)F`, the result was inactive. For `NCCOS(=O)(=O)O`, the result was inactive. In the case of `CC[C@@H](CO)NC(=O)[C@@H]1C=C2c3cccc4[nH]cc(c34)C[C@H]2N(C)C1`, the call was inactive.

Turning to `CCSC(=O)Cl`, the result was inactive. Regarding `CCN(CCO)CCn1c(Cc2ccccc2)nc2c1c(=O)n(C)c(=O)n2C`, the result was inactive. For `CC[C@H](N)c1ccccc1`, the molecule was classed as inactive. For `CCC1(c2cccc(O)c2)CCCCN(C)C1` (stereo not given), the result was inactive. For the molecule `CN=CNc1ccc(C)cc1C`, the result was inactive.

Take `c1cncc([C@@H]2CCCCN2)c1`: the molecule was classed as inactive. As for `CCCC(C)(COC(N)=O)COC(N)=O`, the outcome was inactive.
